Measured values from paper PMC4552634, “A New Set of Chemical Starting Points with Plasmodium falciparum Transmission-Blocking Potential for Antimalarial Drug Discovery” (PLoS ONE, 2015).
Screen size: about 13,000 compounds; about 3,200 (25%) showed an effect of 50% or more. Some of the results follow.

tested on: P. falciparum stage V gametocytes; set-up: BacTiter-Glo ATP luminescence viability of purified stage V gametocytes in 384-well plates, per cent inhibition versus DMSO; settings: 48 h, 5 µM; inhibitor

| Structure (SMILES) | % Inhibition [%] |
| --- | --- |
| C=C(C)COc1ccc(-c2n[nH]c(C(F)(F)F)c2-c2ccccc2OC)c(O)c1 [TCMDC-124477] | 8.317 |
| Cc1c(Oc2ccc(-n3ccnc3)cc2)ncnc1N1CCC2(CC1)CNCc1ccccc12 [TCMDC-137157] | 6.86 |
| O=C(Nc1ccc(SC(F)(F)F)cc1)Nc1ccnc2ccccc12 [TCMDC-139287] | 73.37 |
| O=C(Nc1ccc(Oc2ccccc2)cc1)NC1CCC(CN2CCC(c3c[nH]c4ccccc34)CC2)CC1 (centres unmarked) [TCMDC-140186] | 102.3 |
| CN(CCCN(C)c1cc(NC(=O)c2ccc(F)cc2)ccn1)Cc1cccc(O)c1 [TCMDC-134954] | -6.57 |
| COCCNCc1ncsc1-c1ccc2c(Nc3cc(O)c(Cl)cc3F)ccnc2c1 [TCMDC-138441] | 3.438 |
| N#Cc1ccc2c(c1)CCN(CCC1CCC(NC(=O)Nc3cnc4ccccc4c3)CC1)C2 (stereo not drawn) [TCMDC-139440] | 3.253 |
| COc1c(O)cc2oc(-c3ccc(O)cc3)cc(=O)c2c1O [TCMDC-123942] | 46.88 |
| COc1ccc(N2CCN(CCCCNC(=O)c3ccc(/C=C/c4ccc(Cl)c(Cl)c4)cc3)CC2)c(OC)c1 [TCMDC-138175] | -78.16 |
| CCOC(=O)C1=C(C)N=c2sc(=Cc3cc(Cl)ccc3O)c(=O)n2C1c1ccc(OC)cc1 (stereo not drawn) [TCMDC-124112] | -5.89 |
| O=C(Nc1ccc(OC2CCN(Cc3ccc(F)cc3)CC2)c(Cl)c1)c1ccccc1 [TCMDC-133751] | 2.198 |
| Cc1ccc(C(C)C)c(Oc2cnc(NC(CO)c3ccccc3)nc2N)c1 (centres unmarked) [TCMDC-135558] | 13.9 |
| FC(F)(F)c1ccc2[nH]c(-c3ccc(-c4ccc(CNCc5cnn(-c6ccccc6)n5)cc4)cc3)nc2c1.O=C(O)C(F)(F)F [TCMDC-132970] | -15.1 |
| COc1cc(C)ccc1S(=O)(=O)N1CCCCC(c2ccc(C(F)(F)F)cc2)=N1 [TCMDC-134533] | 19.73 |
| CC(Cc1ccc(C2=CCNCC2)cc1)NCC(O)c1cccc(C(F)(F)F)c1 (stereo not drawn) [TCMDC-131537] | 95.16 |
| Oc1ccc(Cl)c2c1C(c1ccccc1)=NCC2 [TCMDC-137522] | -9.659 |
| COc1ccc2nccc([C@@H](O)CN3CCC(NCc4cnc5c(c4)NC(=O)CS5)C(F)C3)c2c1 (some centres unmarked) [TCMDC-141716] | 19.26 |
| CC(C)CNCc1cccc(-c2ccc(CN(CCCN3CCN(C)CC3)C(=O)/C=C/c3ccccc3)cc2)c1 [TCMDC-140545] | 109.3 |
| Cc1cc(N(C)CCN(C)C)nc(Nc2ccc(Br)cc2)n1 [TCMDC-137013] | 18.91 |
| Cc1ccc2[nH]c(-c3ccccc3N)cc2c1 [TCMDC-131289] | -61.86 |
